For 13 compounds, growth results are on record in PubChem BioAssay (NCI).

Holding throughout (assay): NCI-60 one-dose screen, 48 h (100 = growth as untreated, 0 = no growth, -100 = all killed)
Holding throughout (conditions): 10 µM unless noted

Experiment [1] deals with RPMI-8226 leukemia.
In experiment [2] the test system is OVCAR-8 ovarian.
The subject of experiment [3] is OVCAR-5 ovarian.
For experiment [4], the system named is OVCAR-4 ovarian.
Experiment [5] relates to SK-OV-3 ovarian.
Experiment [6] relates to IGROV1 ovarian.
In experiment [7] the test system is OVCAR-3 ovarian.
Experiment [8] relates to HS 578T breast.
For experiment [9], the system named is NCI/ADR-RES ovarian.
The subject of experiment [10] is T-47D breast.

The panel holds about 83,000 compounds, 20% with a hit somewhere; the sample as a whole holds those more often.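 Cell lines were cultured in 96-well plates, exposed to a single compound concentration, and assessed for percent growth 48 hours later.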 A number with no mark means an inactive call. The source made the active and inactive calls. The calls were made as follows: active = growth percent below 10; inactive = the rest.

Consider `COc1ccc2oc(=O)cc(-c3c(C#N)c(N)n4nc(N)c(C#N)c4c3C#N)c2c1`, for which the growth in [1] was 110%; in experiment [2], 111%; in experiment [3] it was 96.8%; in experiment [4] it was 111%; in experiment [5] it was 93.2%; in [6] it was 94.4%. Also, the growth is 91.9% in [7], 104% in experiment [8], 104% in [9] and 84.1% in experiment [10].

`O=c1c2ccccc2n(CC(O)CN2CCCC2)c2c(Br)cccc12` (stereo not given): the growth in [1] was 44.9%; in [2], 94.1%; in experiment [3] it was 76.3%; in experiment [4], 108%; in experiment [5], 101%; in [6], 93.3%. The growth in [7] is 106%; in experiment [8] it was 98.9%; in experiment [9], -14.8% (active); in [10] it was 93.4%.

Regarding `N#Cc1c(-c2ccc(F)cc2)nc(N=Nc2c(O)[nH]c3ccc(Cl)cc23)nc1N1CCOCC1`, the growth in experiment [1] was 80.1%; in experiment [2], 19.1%; in experiment [3], 84.5%; in experiment [4], -37.7% (active); in [5] it was 17.2%; in experiment [6] it was 29.3%. For the same compound, the growth in experiment [7] was 21.6%; in experiment [8], 15.5%; in experiment [9] it was 16.4%; in experiment [10], 46.7%.

Consider `Nc1cc(N)nc(SCC(=O)O)n1`, for which the growth was 102% in [1]; 100% in experiment [2]; 107% in experiment [3]; 106% in experiment [4]; 105% in experiment [5]; 106% in [6]. Further, the growth in [7] was 111%; in experiment [8], 99.6%; in [9], 104%; in experiment [10] it was 105%.

For `Cc1ccc(-c2nc(C#N)c(S(=O)(=O)N(C)CCO)o2)cc1`, the growth in experiment [1] was 27.7%; in experiment [2] it was 67.4%; in experiment [3], 92%; in experiment [4], 105%; in experiment [5] it was 102%; in experiment [6], 60.5%. In addition, the growth was 42.3% in experiment [7], 99.3% in [8], 96.7% in [9] and 67.3% in experiment [10].

For `C=C1C(=O)O[C@H]2[C@H]1CC/C(COC(=O)N1CCC[C@H]1C(=O)Nc1ccc(OC)c(C(N)=O)c1O)=C\CC[C@@]1(C)O[C@@H]21`, the growth is 1.38% (active) in experiment [1]; 44.4% in experiment [2]; 68.5% in [3]; 52% in experiment [4]; 88.8% in [5]; 14.7% in experiment [6]. Also, the growth in experiment [7] is 4.49% (active); in experiment [8], 71.8%; in [9], 106%; in experiment [10], 29.8%.

With `C=C1C(=O)O[C@H]2[C@H]1CC/C(COC(=O)CCCCCCC(=O)OC/C1=C/CC[C@@]3(C)O[C@H]3[C@H]3OC(=O)C(=C)[C@@H]3CC1)=C\CC[C@@]1(C)O[C@@H]21`, the growth is 2.81% (active) in experiment [1]; -18.7% (active) in experiment [2]; 61% in experiment [3]; 42.3% in [4]; 94.6% in experiment [5]; 11.2% in experiment [6]. The growth in [7] is -3.87% (active); in experiment [8] it was 27.2%; in experiment [9], 46.6%; in [10], -18.1% (active).

On to `CC(C)(C)c1nn(-c2ccccc2)c2c1COCN2Cc1ccc(Cl)cc1`, for which the growth is 10.9% in experiment [1]; 107% in [2]; 90% in [3]; 77.2% in experiment [4]; 92.6% in [5]; 117% in [6]. Also, the growth in [7] is 104%; in experiment [8] it was 86.2%; in experiment [9], 94.8%; in experiment [10] it was 73.6%.

In the case of `C=CCn1c(SCC(=O)Nc2ccc(C(=O)/C=C/c3ccc(Cl)cc3)cc2)nnc1-c1cc(OC)c(OC)c(OC)c1`, the growth is 28.7% in experiment [1]; 91.6% in experiment [2]; 116% in experiment [3]; 87.9% in experiment [4]; 109% in experiment [5]; 99.5% in experiment [6]. For the same compound, the growth in experiment [7] is 91.9%; in [8], 87.8%; in experiment [9], 95.5%; in [10] it was 78.9%.

As to `O=C(Nc1cc(=O)[nH]c(=O)[nH]1)C(Cl)Cl`, the growth in [1] is 101%; in [2], 102%; in [3], 112%; in experiment [4] it was 112%; in [5], 107%; in experiment [6], 108%. For the same compound, the growth in experiment [7] was 113%; in experiment [8] it was 95.4%; in experiment [9], 111%; in experiment [10], 91.4%.

`Clc1ccc2c(NCCCNC3CCCCC3)ccnc2c1`: the growth was 82% in experiment [1]; 54.7% in [2]; 114% in experiment [3]; 91.2% in experiment [4]; 140% in experiment [5]; 111% in experiment [6]. Further, the growth in [7] was 109%; in experiment [8], 108%; in experiment [9], 109%; in experiment [10], 108%.

In the case of `CNC(=O)c1cc(Oc2ccc3c(c2)sc2nc(-c4ccc(NC(C)=O)cc4)cn23)ccn1`, the growth in [1] is 60.3%; in experiment [2], 73%; in [3] it was 90%; in experiment [4], 83.5%; in experiment [5] it was 34%; in experiment [6], 69.2%. Also, the growth in experiment [7] was 75%; in experiment [8] it was 43.4%; in experiment [9], 52.1%; in experiment [10], 16.9%.

Regarding `C[C@@H]1C(=O)[C@@H]2C[C@@H](O)[C@@H](O)C[C@]2(C)[C@H]2CC[C@@]3(C)C(=C12)CC[C@@H]3[C@@](C)(O)[C@H](O)CCC(C)(C)O`, the growth in experiment [1] is 105%; in experiment [2], 94.7%; in [3] it was 112%; in experiment [4] it was 114%; in experiment [5], 103%; in experiment [6], 113%. The growth in experiment [7] is 102%; in experiment [8], 99.3%; in experiment [9], 110%; in [10], 95.5%.
